According to PubChem BioAssay (NCI):
About 83,000 compounds went through this panel and 20% of them were active in at least one assay; those are over-represented in the sample as a whole.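 Assay: single dose, 48 h. Readout: percent growth (0 = no net growth; negative = cell death). Active: <10.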 A number with no mark means an inactive call. The source made the active and inactive calls.

Experiments:
Test in all cases: NCI-60 one-dose screen, 48 h (100 = growth as untreated, 0 = no growth, -100 = all killed)
Conditions in all cases: 10 µM unless noted
[1] = tested on: BT-549 breast
[2] = tested on: MDA-MB-435 melanoma
[3] = tested on: SW-620 colon
[4] = tested on: MCF7 breast
[5] = tested on: HCT-116 colon
[6] = tested on: HCC-2998 colon
[7] = tested on: KM12 colon

Structure (SMILES) | growth [1] | growth [2] | growth [3] | growth [4] | growth [5] | growth [6] | growth [7]
NS(=O)(=O)c1ccc(-n2ncc(NC(=O)Nc3ccc(S(=O)(=O)Nc4nccs4)cc3)c2-c2ccccc2)cc1 | 103% | 98.1% | 98.5% | 92% | 93% | 107% | 108%
Nc1c(C(=O)Nc2ccccn2)sc2nc3c(cc12)CCCCC3 | 52.6% | -25.2% (active) | 30% | 20.1% | 17.1% | 30.7% | 18.8%
Cc1c(C(=O)Nc2nc3ccccc3[nH]2)cnn1-c1ccccn1 | 111% | 108% | 107% | 95.6% | 97.3% | 97.3% | 103%
C#Cc1ccccc1NC(=O)c1sc2nc3c(cc2c1N)CCCCC3 | 96.4% | 95.1% | 102% | 81.5% | 109% | 105% | 102%
CC1(C)[C@@H](O)CC[C@]2(C)[C@H]3CC[C@@H]4[C@H]5[C@H](c6cn(-c7ccccc7)nn6)CC[C@]5(CO)CC[C@@]4(C)[C@]3(C)CC[C@@H]12 | 80% | 93.9% | 94.3% | 52.8% | 94.4% | 110% | 88%
Fc1ccc(N/N=C/c2ccc(-n3cccn3)cc2)cc1 | 92.2% | 95.2% | 79.6% | 77% | 91.9% | 97.5% | 80.1%
Cc1ccc(-c2nc(C#N)c(S(=O)(=O)N(C)CCO)o2)cc1 | 76.7% | 65% | 35.1% | 39.8% | 53.4% | 107% | 89.9%
COC1=CC2C=C(C3N(c4ccccc4)NC(=O)[C@@H]4CCCN34)C(=O)NC2C=C1 (some centres undefined) | 97.4% | 97% | 105% | 94.1% | 93.8% | 94.8% | 100%
N#Cc1nc(-c2ccccc2)oc1S(=O)(=O)NCC(c1ccc(Cl)cc1)N1CCCCC1 (centres undefined) | 77.6% | 64.3% | 26.5% | 35% | 27.3% | 107% | 80.6%
COc1cc(C2=NN(C=O)C(c3cccc(Nc4ccnc5cc(C(F)(F)F)ccc45)c3)C2)cc(OC)c1OC (centres undefined) | 56.1% | 43.5% | 64.6% | 38.4% | 58.4% | 70.1% | 59.7%
COCCc1n(Cc2ccc3ccccc3c2)c2ccccc2[n+]1Cc1ccc2ccccc2c1 | -48.5% (active) | -87.5% (active) | -73.7% (active) | -68.1% (active) | -81.2% (active) | -78.1% (active) | -86.2% (active)
COc1ccc(-c2nnc(N3CCN(C(=O)CN4CCN(c5ccccc5)CC4)CC3)nc2-c2ccc(OC)cc2)cc1 | -16.1% (active) | 22.7% | 35.7% | 11.7% | 8.34% (active) | 22.2% | 16.8%
C[C@H]1[C@H](C)CC[C@]2(C(=O)OCCOCCOCC[P+](c3ccccc3)(c3ccccc3)c3ccccc3)CC[C@]3(C)C(=CC[C@@H]4[C@@]5(C)CC[C@H](OC(=O)C(Cl)Cl)C(C)(C)[C@@H]5CC[C@]43C)[C@H]12 | -66.3% (active) | -24.1% (active) | 12.5% | 2.81% (active) | -36.3% (active) | 19.1% | 7.09% (active)
N#Cc1c(-c2ccc(F)cc2)nc(N=Nc2c(O)[nH]c3ccc(Cl)cc23)nc1N1CCOCC1 | 71.4% | 67% | 68.9% | 39.9% | 21.4% | 96.7% | 48.5%
Cc1c(Cl)cccc1NC(=O)c1sc2nc3c(cc2c1N)COCC3 | 49.6% | -20% (active) | 22.8% | 16.4% | 19.7% | 65.1% | 31.8%
CN(CCC#N)C(=O)Nc1ccccc1 | 102% | 107% | 103% | 100% | 109% | 108% | 104%
C=C(C)[C@@H]1CC[C@]2(C(=O)OCCOCCOCC[P+](c3ccccc3)(c3ccccc3)c3ccccc3)CC[C@]3(C)[C@H](CC[C@@H]4[C@@]5(C)CC[C@H](OC(C)=O)C(C)(C)[C@@H]5CC[C@]43C)[C@@H]12 | -89.8% (active) | -91.3% (active) | -77.9% (active) | -76% (active) | -92.2% (active) | -88.4% (active) | -89.8% (active)
C=C1C(=O)O[C@H]2[C@H]1CC/C(COC(=O)CCCCCCCC(=O)OC/C1=C/CC[C@@]3(C)O[C@H]3[C@H]3OC(=O)C(=C)[C@@H]3CC1)=C\CC[C@@]1(C)O[C@@H]21 | 25.2% | 29.9% | 7.61% (active) | 5.35% (active) | -43.6% (active) | 78.6% | 46.7%
N#Cc1ccc(C2C3=C(CCCC3=O)OC3=C2C(=O)c2ccccc2C3=O)cc1 (centres undefined) | 91.9% | -77% (active) | 49.3% | 0.491% (active) | 6.16% (active) | 104% | 89.8%
CNC(=O)c1cc(Oc2ccc3c(c2)sc2nc(-c4ccc(NC(C)=O)cc4)cn23)ccn1 | 38.3% | 3.75% (active) | 57.2% | 55% | 48.9% | 78.1% | 43.3%
COc1cc(-c2cn(-c3ccc(Cl)c(Cl)c3)c(=O)[nH]2)cc(OC)c1OC | 102% | 96.4% | 109% | 87.7% | 78.7% | 99.9% | 90.8%
CC1=C(CCCOC(=O)NCCCl)C2=C(C)C3(CC3)[C@@](C)(O)C(=O)C2=C1 | 17.5% | 84.8% | 80.3% | 29.8% | 28.2% | 28.8% | 79.2%
CC(C)NS(=O)(=O)c1cccc(-c2ccc3c(=O)n(CCCN)c4c(c3c2)C(=O)c2ccccc2-4)c1 | 99.8% | 107% | 92.4% | 101% | 96.6% | 105% | 98.9%
COc1ccc(-c2[nH]c3ccc(OC)cc3c2C=C(C#N)C#N)cc1 | 55.1% | -62.5% (active) | 26.5% | 17.1% | 19% | 50.3% | 20.1%
C1=CC2=CC=C3C=CC=C4C(c5nc6c7ccccc7c7ccccc7c6[nH]5)=CC(=C1)C2C34 (centres undefined) | 97.3% | 99.9% | 98.3% | 76.9% | 83.3% | 111% | 86.5%
COc1ccc(Nc2cc(NC(=O)CNc3cc(OC)c(Cl)c(OC)c3Cl)ncn2)cc1 | 83.2% | 74% | 96.3% | 71.7% | 69.9% | 95.5% | 81.5%

Structure (SMILES) | growth [1] | growth [2] | growth [3] | growth [4] | growth [5] | growth [6] | growth [7]
C[C@H](Oc1cc(-c2cnn(C3CCNCC3)c2)cnc1N)c1c(Cl)ccc(F)c1Cl | 75.7% | 66.1% | 79.5% | 37.6% | 31.9% | 66% | 50.6%
O=C(/C(=C\c1c(-c2ccccc2)[nH]c2ccccc12)S(=O)(=O)c1ccccc1)c1ccccc1 | 47.7% | 17.2% | 53% | 40.7% | 33% | 73.1% | 27%
C=C1C(=O)O[C@H]2[C@H]1CC/C(COC(=O)CCCCCCC(=O)OC/C1=C/CC[C@@]3(C)O[C@H]3[C@H]3OC(=O)C(=C)[C@@H]3CC1)=C\CC[C@@]1(C)O[C@@H]21 | 49.4% | 40.4% | 14.8% | 14.8% | -40.6% (active) | 89.3% | 61.5%
CC1CCCN(CCCCCOc2ccc3oc4ccc(Cl)cc4c(=O)c3c2)C1 (centres undefined) | 80.3% | 25.1% | 56.6% | 60.8% | 32.2% | 78.3% | 59.4%
O=C1Nc2ccc(Br)cc2/C1=N\N=C/c1cn(Cc2ccccc2)c2ccccc12 | 105% | 105% | 99% | 83.2% | 93.7% | 106% | 96.2%
COc1ccc2oc(=O)cc(-c3nc4ccc(N)cc4[nH]3)c2c1 | 77.1% | 106% | 103% | 77.2% | 88.6% | 97.9% | 87.7%
C/C(=N\NC(=O)c1ccncc1)c1ccc(N)cc1 | 93.2% | 102% | 101% | 95.9% | 99.6% | 106% | 106%
CC[C@H](Nc1ncnc2nc[nH]c12)c1nc2cccc(CC(=O)c3ccc(C(=O)NO)cc3)c2c(=O)n1-c1ccccc1 | 85.8% | 97.6% | 96.3% | 77.9% | 90.5% | 88.9% | 93.5%
c1ccc(-c2cn3ccnc3c(-c3ccc4c(c3)ncn4C3CCCCC3)n2)cc1 | 99.6% | 99.5% | 110% | 84.1% | 96.2% | 105% | 94.3%
CSc1cccc(NC(=O)Nc2nc3c(C)cccc3s2)c1 | 119% | 106% | 113% | 76.4% | 93% | 106% | 107%
C=C1C(=O)O[C@H]2[C@H]1CC/C(COC(=O)c1cccnc1N)=C\CC[C@@]1(C)O[C@@H]21 | -37.2% (active) | -4.17% (active) | 4.05% (active) | 7.98% (active) | 3.94% (active) | 35.3% | 13.4%
CC(C)C1=C[C@@]23CC[C@H]4[C@](C)(COCCC#N)CCC[C@]4(C)[C@H]2C[C@@H]1[C@@H]1[C@H]3[C@@H](OCCC#N)CC[C@@H]1OCCC#N | 39.4% | 40.1% | 47.4% | 9.61% (active) | 24.6% | 44.4% | 32.7%
CCCCCCN1C(=O)CN=C1Nc1ccc2cc3ccc(NC4=NCC(=O)N4CCCCCC)cc3nc2c1 | 78.1% | 55.3% | -51.6% (active) | 0.96% (active) | 20.1% | 47.2% | 31.1%
Cn1cc(-c2ccc3c(c2)ncn3-c2ccc(CC(=O)Nc3cc(C(C)(C)C)on3)cc2)cn1 | 31.5% | 34.8% | 33.7% | 26.9% | 16.6% | 76.3% | 16.3%
CC[C@]12C=CCN3CC[C@@]4(c5cc(NC(=O)CCC(=O)O[C@H]6CC[C@H]7[C@@H]8CC[C@H]9CC(=O)CC[C@]9(C)[C@H]8CC[C@]67C)c(OC)cc5N(C)[C@H]4[C@@](O)(C(=O)OC)[C@@H]1OC(C)=O)[C@@H]32 | 58.6% | 76.5% | 85.6% | 48.2% | 47.5% | 97.5% | 74.2%
Cc1c(Cl)cccc1NC(=O)c1sc2nc3c(cc2c1N)CCCCCC3 | 11.2% | -19.5% (active) | 21.4% | 15.1% | 5.07% (active) | 52.2% | 19.1%
O=C1Nc2ccc(Cl)cc2/C1=N/c1nc(-c2ccc(Cl)cc2)cs1 | 17.4% | -82.3% (active) | 12.9% | 5.81% (active) | 3.16% (active) | 9.52% (active) | 1.73% (active)
CC(C)(C)c1nn(-c2ccccc2)c2c1COCN2Cc1ccc(Cl)cc1 | 122% | 100% | 82.9% | 80.1% | 62.8% | 51.9% | 86.4%
Cc1cc(Nc2nc(SCc3ccc(C(=O)Nc4ccc(F)cc4N)cc3)nn3cccc23)n[nH]1 | 27% | 12.8% | 23.9% | 23.5% | 10.1% | 23.9% | 7.02% (active)
O=C(CN1N=C(c2ccc(F)cc2)CCC1=O)Nc1nc2ccccc2s1 | -71.2% (active) | 99.9% | 57.8% | 87.4% | 70.7% | 95.7% | 45.1%
COc1cc(NC(=O)Nc2cnc(Nc3ccc(N4CCOCC4)cc3)nc2Oc2ccc(F)cc2)cc(OC)c1 | 98.2% | 88.3% | 82.7% | 91% | 6.9% (active) | 101% | 92.4%
CC1CCN(CCCCCOc2ccc3oc4ccccc4c(=O)c3c2)CC1 | 80.3% | 79.9% | 81.7% | 68.3% | 52.7% | 79.5% | 69.9%
Nc1cc(N)c(S(=O)(=O)O)cc1N=Nc1cc([N+](=O)[O-])ccc1O | 105% | 112% | 108% | 94.7% | 94% | 109% | 106%
COc1cc(C2=N/C(=C\c3cc4ccccc4nc3Oc3ccccc3)C(=O)N2C(=N)N)cc(OC)c1OC | 32.7% | 95.2% | 87.8% | 75.5% | 52.8% | 75.2% | 79.6%
CC(C)(C)c1nc2c(s1)c1nc(N)ncc1c1ccc(NS(=O)(=O)c3c(F)cccc3F)c(F)c12 | 77.4% | 38.6% | 110% | 89.8% | 49.3% | 82% | 35.5%
COc1cc(F)c(-c2nc3c(C)cccc3n2Cc2c(F)cccc2F)c(F)c1 | 98.5% | 94.8% | 91.6% | 78.5% | 74.6% | 82.1% | 90.1%
